Shown are actives, neighbours in structure and some others; about 27% of the full set was active somewhere.
CYP2C19 activ: cytochrome P450 2C19 (human) activation; recombinant CYP2C19, luciferin-H EGE luminescence; hits give high values; 0 = fully inhibited enzyme, 1 = untreated enzyme; activation factor at 5 µM; 96,000 tested, under 10 active;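 active means activation factor of at least 2 at 5 µM in the primary screen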;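 further: 0 = wells with 2.5 mM tranylcypromine and 1 = vehicle-only wells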
CYP2C19 inhib: blocks human cytochrome P450 2C19. CYP2C19 Supersomes, luciferin-H EGE luminescence, 30 min. inhibition, % at 5 µM. 96,000 compounds, 21% hits. AID 778;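 active means CYP2C19 inhibition above a set limit at 5 µM in the primary screen, cut at about 50% in these data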;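 further: plate controls were negative control wells for no effect and 2.5 mM tranylcypromine positive control for full effect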
EphB4 antag: EphB4-ephrin-B2 interaction antagonism | P54760 | EphB4 LBD / TNYL-RAW-Alexa532 peptide, fluorescence polarization | inhibition, % at 7 µM | 97,000 compounds, 0.15% hits | AID 720;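 active means inhibition above the screen-wide mean inhibition plus 3 SD, cut at about 15% in these data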;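 further: 0% = DMSO wells and 100% = excess unlabeled TNYL-RAW peptide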
CYP2C9 activ: increases human cytochrome P450 2C9 activity | P11712 | recombinant CYP2C9, luciferin-H conversion, luminescence; hits give high values; factor 1 = untreated enzyme, 0 = blocked | activation factor at 5 µM | 96,000 compounds, 1.4% hits | AID 1024;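 active means activation factor of 2 or more for CYP2C9 at a 5 µM dose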;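 further: 0 = sulfaphenazole-blocked wells and 1 = vehicle-only wells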
Target sequence (P11712 whole entry, looked up): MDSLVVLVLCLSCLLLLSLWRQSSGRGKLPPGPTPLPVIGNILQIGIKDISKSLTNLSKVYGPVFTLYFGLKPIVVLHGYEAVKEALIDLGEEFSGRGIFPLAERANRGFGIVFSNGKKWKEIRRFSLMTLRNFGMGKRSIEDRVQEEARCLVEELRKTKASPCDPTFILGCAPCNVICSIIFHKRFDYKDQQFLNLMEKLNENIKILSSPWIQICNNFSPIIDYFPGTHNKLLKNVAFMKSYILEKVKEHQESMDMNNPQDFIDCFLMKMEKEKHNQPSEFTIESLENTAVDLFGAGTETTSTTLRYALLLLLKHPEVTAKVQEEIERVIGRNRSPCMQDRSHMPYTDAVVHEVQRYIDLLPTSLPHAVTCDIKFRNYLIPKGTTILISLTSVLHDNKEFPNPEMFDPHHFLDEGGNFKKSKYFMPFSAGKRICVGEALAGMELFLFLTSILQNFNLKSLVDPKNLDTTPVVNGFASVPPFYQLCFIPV
CYP2C9 inhib: blocks human cytochrome P450 2C9. CYP2C9 Supersomes, luciferin-H conversion, luminescence. inhibition, % at 5 µM. 96,000 compounds, 20% hits. P11712;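 active means blocking of liver enzyme CYP2C9 beyond about 50% at 5 µM, limit read from the data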
An asterisk follows results filed as active; / = no result shown.

SMILES	CYP2C19 activ	CYP2C19 inhib	EphB4 antag	CYP2C9 activ	CYP2C9 inhib
COc1cc(C2CC(=O)Nc3ccccc3S2)cc(OC)c1OC (stereo not drawn)	0.4	64*	/	0.7	35
O=C(NC(=S)Nc1cc([N+](=O)[O-])ccc1Cl)c1ccccc1	0.9	8	-7	0.9	10
CCOC(=O)c1c(C)n(CC(O)c2ccccc2)c2ccc(O)cc12 (stereo not drawn)	0.4	64*	3	0.4	60*
CCC(C)[C@H](NC(=O)N1CCN(c2cccc(C(F)(F)F)c2)CC1)C(=O)OC (stereo partly drawn)	0.7	29	-2	1.5	-50
Cc1ccccc1NN1C(=O)C=CC1=O	1	1	5	1	-3
O=C(NC1CCCCCC1)c1c(O)c2ccccc2[nH]c1=O	0.7	27	2	0.7	31
COc1cccc(CNC(=O)c2ccc3nc[nH]c3c2)c1	0.6	38	-1	1.1	-8
CC(CCO)Nc1nc2c(c(=O)n(C)c(=O)n2C)n1Cc1cccc(Br)c1 (stereo not drawn)	0.4	60*	1	0.5	49
Cn1c(=O)c2c(nc(NCc3ccco3)n2CC(O)COc2ccccc2)n(C)c1=O (stereo not drawn)	0.8	24	-1	0.5	47
CCCNC(=O)c1ccc2nc(-c3ccccc3)c(-c3ccccc3)nc2c1	0.9	7	4	0.5	51*
Cc1noc(C)c1CSc1nc2ccccc2nc1NS(=O)(=O)c1ccc(Cl)cc1	1	4	2	0.1	87*
O=C(N/N=C/c1ccc(Cl)cc1Cl)Nc1ccccc1	0.6	35	3	0.8	24
O=c1c(-c2ccc(F)cc2)coc2cc(O)ccc12	0.7	27	-2	1.1	-8
O=C1c2ccccc2C(Nc2ccc(F)c(Cl)c2)N1Cc1ccco1 (stereo not drawn)	0.3	66*	3	0.6	40
CC(NC(=O)CC(O)(C(F)(F)F)C(F)(F)F)c1ccccc1 (stereo not drawn)	0.2	78*	3	0.4	57*
COC(=O)c1ccc(CSc2ccc3nnc(-c4cccc(F)c4)n3n2)o1	0.6	37	6	0.2	83*
Cc1c(C(=O)Nc2ccc(Cl)cc2)c2ccccn2c1C(=O)c1ccc([N+](=O)[O-])cc1	0.8	17	2	0.2	81*
Nc1nnnn1N=C1CCCCC1	0.9	6	3	1	-3
O=C(C1CCN(S(=O)(=O)c2cccc3nsnc23)CC1)N1CC=C(c2ccccc2)CC1	0.7	26	-1	1.2	-24
CC1CCC(NCc2ccco2)CC1 (stereo not drawn)	1.2	-20	-4	1.1	-12
CC1(C)CC(=O)C(/C=N/n2cnc3ccccc3c2=O)=C(O)C1	1	-5	-2	1	-1
CCc1nnc(NC(=O)c2ccc(N3C(=O)CCC3=O)cc2)s1	0.9	12	/	0.9	8
COc1cc(=O)n(C)c2cc(N(C)C)ccc12	1	-2	10	1	0
COc1ccc2oc(C)c(C(=O)Cn3ccnc3)c2c1	0.1	90*	0	0.3	73*
C/C(=N\OC(=O)c1ccc(OC(C)C)cc1)c1ccc(C)c(C)c1	0.4	56*	3	0.4	56*
SMILES	CYP2C19 activ	CYP2C19 inhib	EphB4 antag	CYP2C9 activ	CYP2C9 inhib
CCOC(=O)c1sc(NC(=O)CSc2nnnn2-c2ccc(C)cc2)c(C(=O)OCC)c1C	0.5	48	5	0.2	80*
Cc1ccc(Cn2nnnc2CN2CCC(c3nc4ccc(Cl)cc4[nH]3)CC2)cc1	0.1	89*	-8	0.1	90*
Cn1c(SCC(=O)N2CCN(c3ccccc3)CC2)nnc1-c1ccncc1	/	/	1	/	/
CC(Sc1nnc(CNc2cccc3ccccc23)n1-c1ccccc1)C(=O)N/N=C/c1ccco1 (stereo not drawn)	0.8	15	-1	0.9	13
CN1CCN(S(=O)(=O)c2ccc(SCCOc3ccccc3)nc2)CC1	0.5	51*	-10	1.4	-43
CCOC(=O)CSc1nc2ccccc2c(=O)n1C1CCCC1	0.8	16	6	0.6	36
O=C(c1ccco1)N1CCN(CCOCCOc2cccc3ccccc23)CC1	0.3	68*	-1	0.4	57*
O=C(NCCCN1CCN(c2cccc(Cl)c2)CC1)c1nc(-c2ccncc2)no1	0.3	70*	1	0.1	87*
CCCCOc1ccc(S(=O)(=O)NC(=O)NCc2ccc(OCCC)cc2)cc1	/	/	-5	/	/
CC(=O)c1ccc(NC(=O)CSc2nnc(-c3ccoc3C)n2Cc2ccccc2)cc1	0.8	21	-4	0.7	34
Cc1ccc(NC(=O)Cc2ccc3c(c2)CCCC3)cc1C	0.6	42	-3	1.3	-30
COc1ccc(Cl)cc1-c1n[nH]c(=S)n1C1CCCCC1	0.2	80*	-2	0.9	14
Cc1cc(NC(=O)CSc2cn(CCNC(=O)c3ccccc3)c3ccccc23)no1	0.1	90*	2	0.1	94*
O=C(O)CSCC(=O)Nc1ccccc1	/	/	-5	/	/
COC(=O)c1[nH]c2ccc(C)cc2c1NC(=O)CN1CCCc2ccccc21	0.8	23	1	0.2	85*
Cc1cccc(C)c1OCC(=O)N1CC2(C)CC1CC(C)(C)C2 (stereo not drawn)	0.4	61*	-3	1.2	-22
CCOC(=O)C1CCN(C(=O)Cn2cc3c(n2)CCC(C)C3)CC1 (stereo not drawn)	0.6	39	/	1	0
CCC(C)c1c(O)nc(SCC(=O)c2ccccc2)[nH]c1=O (stereo not drawn)	0.9	13	-1	0.5	54*
CS(=O)(=O)NCc1nnc(SCC(=O)NC2CCCCC2)n1-c1ccc(F)cc1	1	-4	7	1	-2
COc1ccc(N2CC(C(=O)NCCCN3CCOCC3)CC2=O)cc1 (stereo not drawn)	1	1	5	0.9	13
CCCn1c(SCC(=O)Nc2cccc(C(=O)OC)c2)nnc1-c1cccnc1	0.6	43	-2	0.5	51*
CCC(=O)N(CCC(c1ccccc1)c1ccco1)Cc1cccs1 (stereo not drawn)	0.6	36	-2	0.3	69*
CN1CCN(C(=O)/C(=C/c2ccccc2)c2ccccc2)CC1	0.7	34	2	0.9	9
COC(=O)C1=C(C)N(c2ccc(S(N)(=O)=O)cc2)C(=O)C1	1.1	-6	-6	1.1	-9
O=c1c2ccccc2nc2n1CCCS2	0.9	6	-5	0.9	13
COc1ccc2oc(C(=O)OCC(=O)NC(=O)NC(C)C)c(C)c2c1	0.9	14	2	0.9	9
CCN(CC)c1ccc(NS(=O)(=O)c2ccc3c(c2)oc(=O)n3C)c(C)c1	0.2	84*	-9	0.5	53*
CCOC(=O)CC1C(=O)NCCN1S(=O)(=O)c1cc(Cl)c(Cl)cc1Cl (stereo not drawn)	0.4	62*	-2	1.2	-21
Cc1nnc(SCC(=O)NC2CC2)n1CCc1ccccc1	1.1	-9	4	1	0

Assay outcomes: PubChem, several laboratories
